Data reported in PubChem BioAssay (Tox21).
Records with an inconclusive call do not appear. Activity calls are given as the source filed them. Unless noted, calls follow the shape of the dose curve; as a rule, active = well fitted curve in the direction sought with a large enough effect in the repeat runs; inconclusive = weak or mixed curves; inactive = no such curve, though single readings can be large; an effect the other way counts as inactive or inconclusive.

Tests used:
[1] = qHTS assay to identify small molecule agonists of the sonic hedgehog signaling (Shh) pathway (AID 1259368; calls by dose curve;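 also: NIH/3T3-derived 3T3Gli1-Luc cells carrying a stable Gli1-driven firefly luciferase reporter; series mostly up to about 92 µM; nearly all actives have a fitted effect of over 15% in size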)
In short: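 Mouse fibroblast (NIH/3T3) reporter cells with stably integrated Gli1-Luc were treated 24 hr with compound; firefly luciferase luminescence served as the read-out.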

[2] = molecular target: Estrogen receptor beta (Homo sapiens) (UniProt Q92731); test: qHTS assay to identify small molecule antagonists of the estrogen receptor beta (ER-beta) signaling pathway (AID 1259378; active = well fitted inhibition curve with a large enough effect in the signal ratio in the repeat runs, not every such curve was filed as active; the % refers to the signal ratio; also: potency is read from the fitted curve at half-maximal effect)
In short: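 Antagonist mode: compounds added to beta-lactamase reporter HEK293T ER-beta-UAS cells stimulated with E2 (1nM final), 16 hr at 37C. LiveBLAzer B/G FRET substrate, 2 hours room temperature, fluorescence read-out.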

[3] = qHTS assay to identify small molecule agonists of the androgen receptor (AR) signaling pathway in the presence of an antagonist - cell viability counter screen (AID 1259379); also: nearly all actives have a fitted effect of over 25% in size; also: potency is read from the fitted curve at half-maximal effect
In short: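 A CellTiter-Fluor read-out measured viability of MDA-kb2 reporter cells (MMTV promoter with AR and GR response elements). Treatment: nilutamide 3.0uM final with compounds at 15 concentrations, 16 hr, 37C, 0% CO2.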

[4] = qHTS assay to identify small molecule agonists of the estrogen receptor beta (ER-beta) signaling pathway - cell viability counter screen (AID 1259380); also: nearly all actives have a fitted effect of over 30% in size; also: potency is read from the fitted curve at half-maximal effect
In short: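 Cells used were ER-beta-UAS-bla HEK293T in medium with 2% charcoal-stripped FBS. They were treated for 16 hr at 37C. Viability came from CellTiter-Glo luminescence.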

[5] = molecular target: Androgen receptor (Homo sapiens) (UniProt P10275); test: qHTS assay to identify small molecule agonists of the androgen receptor (AR) signaling pathway in the presence of an antagonist (AID 1259381; calls by dose curve; also: nearly all actives have a fitted effect of over 15% in size)
In short: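 Using human MDA-kb2 cells with an MMTV promoter–luciferase construct (AR and GR response elements), agonist activity is scored under 3.0uM nilutamide (final) co-treatment; 16hr incubation, 37C, luminescence readout via ONE-Glo.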

[6] = qHTS assay to identify small molecule antagonists of the estrogen receptor beta (ER-beta) signaling pathway - cell viability counter screen (AID 1259382); also: nearly all actives have a fitted effect of over 55% in size; also: potency is read from the fitted curve at half-maximal effect
In short: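 Agonist-stimulated (1nM E2) ER-beta-UAS-bla HEK293T cells are incubated with library compounds for 16 hr at 37C. Cell viability is then assessed in the reporter-assay wells by adding CellTiter-Glo and reading luminescence after 30 min.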

[7] = molecular target: Estrogen receptor (Homo sapiens) (UniProt P03372); test: qHTS assay to identify small molecule agonists of the estrogen receptor alpha (ER-alpha) signaling pathway in the presence of an antagonist (AID 1259383; calls by dose curve; also: top concentration of the series differs between compounds; nearly all actives have a fitted effect of over 15% in size)
In short: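 Using VM7Luc4E2 cells seeded 24hr before treatment, antagonist ICI-182,780 (10.0nM final) was added, followed by compounds at 15 concentrations. Plates incubated 22hr; ONE-Glo luminescence quantified reporter activity.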

[8] = qHTS assay to identify small molecule agonists or antagonists of the thyroid stimulating hormone receptor (TSHR) signaling pathway - wild type cell line counter screen (AID 1259384; calls by dose curve)
In short: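 Counter screen in untransfected Hek293: compounds (15-point titration, triplicate) plus phosphodiesterase inhibitor Ro20-1724 added after 18 h plating; 30 min RT. Intracellular cAMP via competitive d2/cryptate immunoassay, 1 h incubation.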

[9] = molecular target: Thyrotropin receptor (Homo sapiens) (UniProt P16473); test: qHTS assay to identify small molecule antagonists of the thyroid stimulating hormone receptor (TSHR) signaling pathway (AID 1259385; calls by dose curve; also: nearly all actives have a fitted effect of over 20% in size)
In short: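 Antagonist mode: compound-treated TSHR-expressing HEK293 cells were stimulated with 1.5 ng/mL TSH (final) in presence of Ro20-1724 for 30 min at RT. HTRF cAMP detection after 1 h; each compound tested at 15 concentrations, triplicate.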

[10] = qHTS assay to identify small molecule agonists of the estrogen receptor alpha (ER-alpha) signaling pathway in the presence of an antagonist - cell viability counter screen (AID 1259386);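 also: cells exposed to compounds for 22 h at 37 °C before the viability read; nearly all actives have a fitted effect of over 30% in size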; also: potency is read from the fitted curve at half-maximal effect
In short: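 ICI-182,780 at 10.0nM final accompanies the compound titration (15 concentrations, 22hr, 37C) on VM7Luc4E2 cells. The CellTiter-Fluor fluorescence readout runs in the same wells as the luciferase assay.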

[11] = molecular target: Progesterone receptor (Homo sapiens) (UniProt P06401); test: qHTS assay to identify small molecule agonists of the progesterone receptor (PR) signaling pathway (AID 1346784; calls by dose curve; also: nearly all actives have a fitted effect of over 30% in size)
In short: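 Agonist qHTS: compounds pinned onto 3,000 PR-UAS-bla HEK 293T cells per well in charcoal-stripped serum medium, 16hr at 37C, then beta-lactamase activity measured by LiveBLAzer FRET fluorescence after 2 hours at room temperature.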

[12] = molecular target: Progesterone receptor (Homo sapiens) (UniProt P06401); test: qHTS assay to identify small molecule antagonists of the progesterone receptor (PR) signaling pathway (AID 1346795; active = well fitted inhibition curve with a large enough effect in the signal ratio in the repeat runs, not every such curve was filed as active; the % refers to the signal ratio; also: potency is read from the fitted curve at half-maximal effect)
In short: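 Antagonist mode with agonist R5020 at 1 nM final and 16 hr incubation at 37C. Reporter was beta-lactamase driven by UAS in HEK293T (PR-UAS-bla), 2% charcoal-stripped serum; signal from LiveBLAzer FRET substrate, 2 hr at room temperature.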

[13] = qHTS assay to identify small molecule antagonists of the progesterone receptor (PR) signaling pathway - cell viability counter screen (AID 1346798); also: nearly all actives have a fitted effect of over 50% in size; also: potency is read from the fitted curve at half-maximal effect
In short: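 Cytotoxicity read as CellTiter-Glo luminescence (30 min, room temperature) in the same wells as the beta-lactamase readout. HEK293T PR-UAS-bla cells in charcoal-stripped 2% FBS received compound and R5020, then 16 h at 37C, 5% CO2.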

[14] = qHTS assay to identify small molecule agonists of the progesterone receptor (PR) signaling pathway - cell viability counter screen (AID 1346799; calls by dose curve; also: nearly all actives have a fitted effect of over 45% in size; also: potency is read from the fitted curve at half-maximal effect)
In short: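 Cytotoxicity measured by CellTiter-Glo luminescence (30 min, RT) in the same wells as the PR beta-lactamase agonist read. Those HEK293T cells had 16 h compound treatment at 37 C in 2% charcoal-stripped FBS medium.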

[15] = qHTS assay to identify small molecule agonists of the TGF-beta/Smad signaling pathway (AID 1346859; active = well fitted activation curve with a large enough effect in the signal ratio in the repeat runs, not every such curve was filed as active; the % refers to the signal ratio; also: series mostly up to about 77 µM)
In short: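 Fluorescence (ex 405 nm; em 460 and 530 nm) was read 2 h after LiveBLAzer FRET substrate at RT. The preceding compound treatment of overnight-plated SBE-bla HEK293T cells lasted 5 h at 37 C.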

[16] = molecular target: Thyrotropin-releasing hormone receptor (Homo sapiens) (UniProt P34981); test: qHTS assay to identify small molecule antagonists of the thyrotropin-releasing hormone receptor (TRHR) signaling pathway (AID 1346877; active = well fitted inhibition curve with a large enough effect in the repeat runs, not every such curve was filed as active; also: series mostly up to about 51 µM)
In short: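 Screening used HEK293 cells engineered with TRHR, with a brief 5 min room-temperature compound exposure preceding addition of TRH to 1 nM. The read-out was kinetic calcium-dye fluorescence, concentration-response from 15 doses in triplicate.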

[17] = molecular target: Estrogen receptor beta (Homo sapiens) (UniProt Q92731); test: qHTS assay to identify small molecule agonists of the estrogen receptor beta (ER-beta) signaling pathway (AID 1259377; active = well fitted activation curve with a large enough effect in the signal ratio in the repeat runs, not every such curve was filed as active; the % refers to the signal ratio)
In short: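 Ratiometric beta-lactamase FRET read-out came after 2 h substrate loading at room temperature. It followed 16 h compound treatment at 37C of GripTite HEK293T cells carrying a UAS-bla reporter, plated in 2% charcoal-stripped FBS medium.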

[18] = qHTS assay to identify small molecule antagonists of the TGF-beta/Smad signaling pathway - cell viability counter screen (AID 1346824); also: nearly all actives have a fitted effect of over 50% in size
In short: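 Cytotoxicity counter-screen run in the same wells as the beta-lactamase Smad reporter read: CellTiter-Glo luminescence after 30 min at room temperature. HEK 293T SBE-bla cells had 5 hr compound exposure at 37 C with TGF-beta1 (0.25 ng/mL stock).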

[19] = qHTS assay to identify small molecule agonists of the TGF-beta/Smad signaling pathway - cell viability counter screen (AID 1346829); also: top concentration of the series differs between compounds; nearly all actives have a fitted effect of over 45% in size
In short: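 Luminescence from CellTiter-Glo, read after a 30 min room-temperature incubation, gives cell viability of SBE-bla HEK 293T cells treated 5 hr with compounds at 37 C.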

Measured: Potency

Thyrotropin receptor (Homo sapiens), sequence (P16473 whole entry, looked up): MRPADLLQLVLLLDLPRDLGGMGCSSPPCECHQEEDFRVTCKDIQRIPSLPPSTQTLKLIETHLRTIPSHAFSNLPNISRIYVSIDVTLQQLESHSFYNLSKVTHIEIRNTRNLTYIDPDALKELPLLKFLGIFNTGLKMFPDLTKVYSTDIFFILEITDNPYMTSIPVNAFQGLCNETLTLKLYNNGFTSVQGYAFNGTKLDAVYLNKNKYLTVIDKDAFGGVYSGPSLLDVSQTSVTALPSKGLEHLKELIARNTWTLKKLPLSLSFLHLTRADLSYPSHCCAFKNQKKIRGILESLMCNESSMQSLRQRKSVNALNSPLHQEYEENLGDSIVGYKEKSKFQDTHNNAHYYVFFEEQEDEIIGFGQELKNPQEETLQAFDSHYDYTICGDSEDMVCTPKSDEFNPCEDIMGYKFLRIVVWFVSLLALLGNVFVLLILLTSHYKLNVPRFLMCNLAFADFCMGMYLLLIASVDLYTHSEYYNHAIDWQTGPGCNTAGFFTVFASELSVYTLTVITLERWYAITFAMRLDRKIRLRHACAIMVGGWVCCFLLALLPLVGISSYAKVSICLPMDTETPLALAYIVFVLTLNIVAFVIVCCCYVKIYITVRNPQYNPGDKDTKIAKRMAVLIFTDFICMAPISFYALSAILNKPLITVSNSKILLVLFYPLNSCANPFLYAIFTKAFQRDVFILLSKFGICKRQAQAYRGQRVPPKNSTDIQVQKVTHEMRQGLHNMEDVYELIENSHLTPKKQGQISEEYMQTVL
Estrogen receptor beta (Homo sapiens), sequence (Q92731 whole entry, looked up): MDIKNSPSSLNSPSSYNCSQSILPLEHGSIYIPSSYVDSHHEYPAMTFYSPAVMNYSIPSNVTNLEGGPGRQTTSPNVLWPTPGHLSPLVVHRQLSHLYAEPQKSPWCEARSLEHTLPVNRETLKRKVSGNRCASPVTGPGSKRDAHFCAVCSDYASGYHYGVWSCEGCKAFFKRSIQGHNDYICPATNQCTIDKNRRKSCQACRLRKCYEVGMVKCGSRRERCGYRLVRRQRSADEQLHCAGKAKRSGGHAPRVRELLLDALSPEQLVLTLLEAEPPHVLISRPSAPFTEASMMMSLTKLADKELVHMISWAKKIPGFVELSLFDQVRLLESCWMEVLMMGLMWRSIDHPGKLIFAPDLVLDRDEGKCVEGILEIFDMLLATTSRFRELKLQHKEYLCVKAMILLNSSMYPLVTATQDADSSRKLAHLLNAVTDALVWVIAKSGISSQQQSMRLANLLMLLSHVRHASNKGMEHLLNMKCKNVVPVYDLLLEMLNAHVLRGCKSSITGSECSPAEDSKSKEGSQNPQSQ
Estrogen receptor (Homo sapiens), sequence (P03372 whole entry, looked up): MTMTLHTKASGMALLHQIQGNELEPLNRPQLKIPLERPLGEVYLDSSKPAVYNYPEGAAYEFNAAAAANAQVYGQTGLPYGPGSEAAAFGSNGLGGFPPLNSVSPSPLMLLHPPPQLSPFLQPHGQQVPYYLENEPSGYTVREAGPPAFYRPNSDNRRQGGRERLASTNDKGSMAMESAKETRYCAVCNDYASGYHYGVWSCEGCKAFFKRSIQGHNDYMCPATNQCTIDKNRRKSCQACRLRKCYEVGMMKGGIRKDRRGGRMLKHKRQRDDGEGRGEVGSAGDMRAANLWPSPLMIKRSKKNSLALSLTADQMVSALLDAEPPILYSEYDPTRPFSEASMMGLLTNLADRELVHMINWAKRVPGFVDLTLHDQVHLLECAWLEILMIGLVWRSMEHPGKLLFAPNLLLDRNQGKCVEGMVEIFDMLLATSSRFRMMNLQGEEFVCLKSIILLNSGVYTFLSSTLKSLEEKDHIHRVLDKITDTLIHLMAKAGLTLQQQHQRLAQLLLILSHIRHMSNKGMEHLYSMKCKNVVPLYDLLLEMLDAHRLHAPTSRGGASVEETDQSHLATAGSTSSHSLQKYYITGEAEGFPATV
Thyrotropin-releasing hormone receptor (Homo sapiens), sequence (P34981 whole entry, looked up): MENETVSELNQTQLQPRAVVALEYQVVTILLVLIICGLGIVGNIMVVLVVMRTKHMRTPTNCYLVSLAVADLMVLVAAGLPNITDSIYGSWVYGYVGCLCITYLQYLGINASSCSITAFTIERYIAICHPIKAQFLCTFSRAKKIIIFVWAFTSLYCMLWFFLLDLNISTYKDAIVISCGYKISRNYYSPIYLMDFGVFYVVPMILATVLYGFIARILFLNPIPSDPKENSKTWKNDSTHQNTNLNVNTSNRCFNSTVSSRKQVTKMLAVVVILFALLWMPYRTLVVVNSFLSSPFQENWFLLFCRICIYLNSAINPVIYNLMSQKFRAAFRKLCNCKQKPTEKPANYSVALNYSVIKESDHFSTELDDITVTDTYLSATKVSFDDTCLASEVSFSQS
Progesterone receptor (Homo sapiens), sequence (P06401 whole entry, looked up): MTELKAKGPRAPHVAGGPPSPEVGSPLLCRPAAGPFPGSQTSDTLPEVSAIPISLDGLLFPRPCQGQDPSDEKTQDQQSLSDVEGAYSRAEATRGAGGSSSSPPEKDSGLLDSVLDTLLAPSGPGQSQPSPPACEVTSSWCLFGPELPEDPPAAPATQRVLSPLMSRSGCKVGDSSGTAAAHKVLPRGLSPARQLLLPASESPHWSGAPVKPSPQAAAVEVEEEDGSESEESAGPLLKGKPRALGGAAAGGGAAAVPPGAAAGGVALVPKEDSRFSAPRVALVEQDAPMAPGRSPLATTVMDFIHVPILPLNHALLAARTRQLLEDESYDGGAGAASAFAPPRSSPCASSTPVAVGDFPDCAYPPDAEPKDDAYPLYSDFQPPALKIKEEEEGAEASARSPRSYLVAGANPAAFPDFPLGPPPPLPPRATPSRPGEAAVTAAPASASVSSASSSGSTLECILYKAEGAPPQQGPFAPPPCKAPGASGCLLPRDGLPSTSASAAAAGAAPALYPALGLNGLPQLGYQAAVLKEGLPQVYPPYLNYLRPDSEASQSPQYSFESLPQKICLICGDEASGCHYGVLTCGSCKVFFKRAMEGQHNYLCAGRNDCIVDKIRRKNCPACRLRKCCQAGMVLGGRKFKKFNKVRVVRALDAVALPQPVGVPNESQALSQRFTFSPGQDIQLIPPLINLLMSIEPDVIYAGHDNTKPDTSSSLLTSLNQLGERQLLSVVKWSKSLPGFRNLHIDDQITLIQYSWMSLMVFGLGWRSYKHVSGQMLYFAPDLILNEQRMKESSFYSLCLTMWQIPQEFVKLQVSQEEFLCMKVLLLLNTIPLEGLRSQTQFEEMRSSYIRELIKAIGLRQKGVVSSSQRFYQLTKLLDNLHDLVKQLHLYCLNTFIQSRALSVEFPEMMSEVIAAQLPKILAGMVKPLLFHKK
Androgen receptor (Homo sapiens), sequence (P10275 whole entry, looked up): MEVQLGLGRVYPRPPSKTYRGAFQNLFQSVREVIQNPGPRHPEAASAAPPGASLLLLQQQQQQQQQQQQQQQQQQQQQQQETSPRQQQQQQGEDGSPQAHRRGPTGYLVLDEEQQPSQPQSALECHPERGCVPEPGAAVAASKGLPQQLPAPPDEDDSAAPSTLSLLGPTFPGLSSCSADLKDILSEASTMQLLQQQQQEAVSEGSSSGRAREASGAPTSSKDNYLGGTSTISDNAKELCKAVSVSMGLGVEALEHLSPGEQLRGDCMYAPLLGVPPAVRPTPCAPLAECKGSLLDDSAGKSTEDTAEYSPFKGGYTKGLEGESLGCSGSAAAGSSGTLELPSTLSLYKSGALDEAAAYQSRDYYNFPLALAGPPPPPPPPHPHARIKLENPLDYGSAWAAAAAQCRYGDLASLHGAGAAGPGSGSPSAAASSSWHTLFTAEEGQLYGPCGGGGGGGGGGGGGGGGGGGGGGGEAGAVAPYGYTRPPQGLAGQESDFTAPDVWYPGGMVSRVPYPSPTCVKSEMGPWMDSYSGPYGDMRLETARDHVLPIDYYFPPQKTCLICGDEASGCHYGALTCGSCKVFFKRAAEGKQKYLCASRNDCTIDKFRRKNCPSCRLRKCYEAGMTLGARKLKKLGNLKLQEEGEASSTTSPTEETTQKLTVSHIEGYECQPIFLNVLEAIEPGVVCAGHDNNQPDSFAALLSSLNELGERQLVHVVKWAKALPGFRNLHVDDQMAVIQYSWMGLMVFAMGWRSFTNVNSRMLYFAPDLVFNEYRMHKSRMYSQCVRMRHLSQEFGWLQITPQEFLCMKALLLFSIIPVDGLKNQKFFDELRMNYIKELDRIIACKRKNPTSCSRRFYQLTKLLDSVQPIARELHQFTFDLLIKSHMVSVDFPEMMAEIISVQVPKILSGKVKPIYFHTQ

CCCCCCC(C)(C)C(=O)O
not listed: [17] | [18] | [19]
inactive: all other assays above

COC(=O)C1=C(C)NC(C)=C(C(=O)O[C@@H]2CCCN(Cc3ccccc3)C2)[C@@H]1c1cccc([N+](=O)[O-])c1
inactive: [1] | [17] | [3] | [4] | [7] | [8] | [9] | [18] | [15] | [16]
active: [2] 26.6 µM

CC(=O)[C@H]1[C@H](C#N)C[C@H]2[C@@H]3CC=C4C[C@@H](O)CC[C@]4(C)[C@H]3CC[C@@]21C
active: [4] 29.5 µM
inactive: [1] | [17] | [3] | [7] | [11] | [13] | [14] | [19] | [16]

C=C1c2cccc(O)c2C(O)=C2C(=O)[C@]3(O)C(O)=C(C(N)=O)C(=O)[C@@H](N(C)C)[C@@H]3[C@@H](O)[C@H]12
not listed: [5] | [6] | [8] | [9] | [11] | [19]
inactive: all other assays above

Nc1nnc(-c2ccc([N+](=O)[O-])o2)o1
active: [3] 54.5 µM | [10] 61.1 µM
not listed: [2] | [4] | [5] | [12] | [13] | [14] | [16]
inactive: all other assays above

CCCCCCCC/C=C\CCCCCCCCCCCC(=O)O
not listed: [2] | [8] | [9] | [12] | [16] | [17]
inactive: all other assays above

CC1CC(C)C(=O)C1=O (centres undefined)
not listed: [5] | [7] | [19]
inactive: all other assays above

O=C(O)CCCCCCCCCCCBr
not listed: [4] | [5] | [8] | [9] | [10] | [14] | [15]
inactive: all other assays above

C=C(C)CCCC(C)CCO (centres undefined)
not listed: [5] | [10] | [11]
inactive: all other assays above

O=c1[nH]ncc2ccccc12
not listed: [5] | [10] | [11]
inactive: all other assays above

c1ccc(C[n+]2cccc3ccccc32)cc1
active: [3] 48.6 µM
not listed: [2] | [5] | [9] | [14] | [16] | [19]
inactive: all other assays above

CCCCCCNC(=O)n1cc(F)c(=O)[nH]c1=O
not listed: [4] | [5] | [7] | [12] | [17]
inactive: all other assays above

C[C@@H](CN(C)C)CN1c2ccccc2Sc2ccccc21
inactive: [1] | [17] | [7] | [10] | [19] | [15]
active: [2] 23.7 µM | [4] 18.8 µM | [6] 21.1 µM | [12] 26.6 µM | [13] 18.8 µM | [14] 10.6 µM

CCC(C)COC(=O)CC(C)C (centres undefined)
active: [4] 30.6 µM | [13] 9.69 µM
not listed: [5] | [6] | [12] | [14]
inactive: all other assays above

Cc1cc(O)ccc1O
inactive: [1] | [17] | [18] | [19] | [15] | [16]
active: [2] 55.1 µM | [4] 61.8 µM | [6] 61.8 µM

Cc1cc2c(OCC(CNC(C)(C)C)OC(=O)c3ccccc3)cccc2[nH]1 (centres undefined)
not listed: [3] | [5] | [6] | [14] | [16]
inactive: all other assays above

CCCCCCCCN
not listed: [5] | [7]
inactive: all other assays above
